MIN6 prolif = inducers of beta-cell replication in MIN6 cells. MIN6 cells proliferation, ATPlite luminescence, 48 h; cells starved in 0.2% serum; 100% = growth in 10% serum. proliferation, % at 10 µM. 330,000 compounds, 0.29% hits. AID 2380;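 active = compounds whose signal lies at least 3.5 SD above the mean of all wells on their plate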;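 note: 0% = DMSO-treated cells in low-serum medium and 100% = 10% serum control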
TAG inh = inhibitors of triacylglycerol accumulation | inhibition, % at 12.5 µM | 230,000 compounds, 0.66% hits | AID 651582 | H9c2 cells, Nile Red lipid (TAG) fluorescence; cells loaded with 200 µM oleic acid;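 active = pattern-corrected inhibition of lipid staining of at least 50% with the nuclear-stain viability signal not falling by more than 50%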;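 note: 0% = DMSO wells and 100% = triacsin C control wells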
CHT block = human CHT choline transport inhibition; B-score at 10 µM; Q9GZV3; AID 488975; CHT-expressing cells, membrane potential dye, choline response; stronger effect = lower value; 310,000 compounds, 0.86% hits;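 active = B-score over 3 SD under the library average, and starting fluorescence ratio not unusually high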;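 note: choline stimulus applied at its EC90 after an EC20 pre-addition; B-score computed on integrated fluorescence ratio after choline addition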
Target sequence (Q9GZV3 whole entry, looked up): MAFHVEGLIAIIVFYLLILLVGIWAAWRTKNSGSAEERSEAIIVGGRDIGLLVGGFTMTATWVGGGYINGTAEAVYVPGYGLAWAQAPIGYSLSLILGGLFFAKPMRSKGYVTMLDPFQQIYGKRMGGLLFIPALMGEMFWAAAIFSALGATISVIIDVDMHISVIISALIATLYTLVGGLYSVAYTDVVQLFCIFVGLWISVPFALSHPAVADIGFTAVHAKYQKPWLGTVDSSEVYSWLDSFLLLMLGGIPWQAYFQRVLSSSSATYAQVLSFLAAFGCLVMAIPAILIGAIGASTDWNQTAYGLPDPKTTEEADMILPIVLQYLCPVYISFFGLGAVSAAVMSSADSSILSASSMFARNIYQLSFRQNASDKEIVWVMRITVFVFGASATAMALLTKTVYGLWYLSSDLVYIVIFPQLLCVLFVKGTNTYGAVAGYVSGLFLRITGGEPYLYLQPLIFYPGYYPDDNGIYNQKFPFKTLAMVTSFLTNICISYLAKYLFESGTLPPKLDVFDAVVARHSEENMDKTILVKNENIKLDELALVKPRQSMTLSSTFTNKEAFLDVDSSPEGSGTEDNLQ
CHT allo act = allosterically activates the human high affinity choline transporter | Q9GZV3 | CHT-expressing cells, membrane potential dye, choline EC20; stronger effect = higher value; LV-AA mutant CHT in HEK293 cells | B-score at 10 µM | 310,000 compounds, 0.49% hits | AID 488977;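 active = initial fluorescence not abnormally high and integrated response B-score, plate-corrected, over 3 SD above library mean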
CHT block conf = confirmation of human choline transporter CHT inhibitors; shares compounds with CHT block; CHT activity remaining % of control (stronger effect = lower value), % at 10 µM; CHT-expressing cells, choline membrane potential dye; LV-to-AA substituted CHT, HEK293 cells; 2,400 compounds, 70% hits;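 active = choline transporter activity left, mean of duplicates at 10 µM, below buffer-only control mean minus 3 SD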;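 note: depolarization triggered by choline at its EC90 following an EC20 pre-addition; 0% = hemicholinium-3 full block and 100% = buffer-only control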
HEK293 MPD ctr = counter-screen for CHT inhibitors: effect in parental HEK293 cells | AID 493222 | 2,400 compounds, 4% hits | shares compounds with CHT block | membrane potential ratio readout (active if shifted either direction beyond buffer ±3SD; no single direction) at 10 µM | membrane potential dye, choline response; active = decrease or increase beyond buffer ±3SD;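 note: parental cells lack the transporter so any hit is non-specific; ratio is peak minus trough fluorescence over baseline after EC90 choline challenge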
* = called active by the depositor; i = inactive; / = no result given. Sampled rows, rich in hits. Any-hit rate of the full collection: about 1.7%.

SMILES	MIN6 prolif	TAG inh	CHT block	CHT allo act	CHT block conf	HEK293 MPD ctr
Cc1ccc(C(=O)C[n+]2ccccc2)cc1	-3	/	i	i	/	/
COc1ccc(C(=O)NC2CCCCCCC2)cc1OC	-1	4	i	i	/	/
Cc1cccc(C)c1NC(=O)c1ccc2sc([C@@H]3O[C@H](CO)[C@H](O)[C@H](O)[C@H]3O)nc2c1	/	6	/	/	/	/
CCOC(=O)c1cc(NC(=O)CNCC(c2ccccc2)N(C)C)cc(C(=O)OCC)c1 (centres undefined)	-5	/	-6.8*	i	33%*	2.2*
Cc1ccc2nc(-c3ccccc3)cc(C(=O)N3CCN(S(=O)(=O)c4c(C)noc4C)CC3)c2c1	-4	7	/	/	/	/
C/C(Cn1nnc2ccccc21)=N\NC(=O)c1cccc(Br)c1	0	/	i	i	/	/
Cc1ccc(C(C)C)c(OCC(=O)NS(=O)(=O)c2ccc(Cl)cc2)c1	-2	-2	-6.4*	i	14%*	i
CC(C)c1ccc(CNCCCSc2ncccn2)cc1	-1	/	i	i	/	/
O=C(NC1CCCCC1)C(c1ccc2ncccc2c1)N(Cc1ccccc1)C(=O)c1ccc2c(c1)OCCO2 (centres undefined)	-2	/	-6.7*	i	47%*	i
COc1ccc(Br)c(Cn2c(C)c(C(=O)NCc3cccc([N+](=O)[O-])c3)sc2=O)c1	/	1	/	/	/	/
Cc1nn(CC2CC2)c(=O)n1-c1ccc(Oc2ccccc2)cc1	-3	3	-12*	i	59%*	i
COC(=O)NNC(=S)NCc1ccc(C)cc1	0	/	-6.7*	i	i	i
Cc1ccc(-c2csc3ncnc(N4CCN(C)CC4)c23)cc1C	-3	/	-11*	i	48%*	i
COC(=O)N(NC(=O)C(O)(CCC(C)C)CCC(C)C)c1ccccc1	4	/	i	i	i	i
CCOc1ccc(S(=O)(=O)N2CCC(C(=O)NCc3ccccc3CN3CCCC3)CC2)cc1	0	13	/	/	/	/
C=CCSc1nc(N)c2c3c(sc2n1)CN(C)CC3	2	/	i	i	/	/
Cc1ccccc1OCCSc1nnc(C)n1-c1ccccc1	4	-21	-5.2*	i	i	i
CC(CC(=O)Nc1nnc(CC(C)(C)C)s1)c1ccccc1 (centres undefined)	-4	2	i	i	/	/
Cn1c(=O)c(C#N)c(-c2ccc(F)cc2)c2cc(C(=O)c3cc(Cl)cc(Cl)c3O)cnc21	-7	14	-8.2*	i	53%*	i
Cn1ccc(C(=O)OCC(=O)Nc2ccccc2Cl)n1	1	/	/	/	/	/
Cc1ccnc(NC(=O)CCC(=O)N(CC(=O)NC(C)(C)C)c2ccc3c(c2)OCO3)c1	0	/	i	i	/	/
N#C/C(=C\c1ccc(O)c(Br)c1)C(=O)NCc1ccccc1	2	-2	-6.4*	i	64%*	i
COc1ccc(NC(=O)COC(=O)[C@@H](NC(=O)c2c(F)cccc2F)C(C)C)cc1	-2	/	i	i	/	/
O=C(N/N=C/c1ccc(Cl)cc1)c1cc(-c2cccnc2)nc2ccccc12	-4	47	i	i	/	/
C/C(=N\NC(=O)c1ccoc1C)c1cccc2ccccc12	/	/	-7.6*	i	i	i
SMILES	MIN6 prolif	TAG inh	CHT block	CHT allo act	CHT block conf	HEK293 MPD ctr
CCN1CCN(c2ncnc3scc(-c4ccc(OC)cc4)c23)CC1	-1	/	-5.3*	i	51%*	i
O=C(Nc1ncccc1O)C1CCN(S(=O)(=O)c2ccc3ccccc3c2)CC1	-1	-12	i	i	/	/
COC(=O)C1CN(C(=O)C(C)Oc2ccccc2Cl)c2ccccc2O1 (centres undefined)	-1	/	-5.2*	i	71%*	i
CC1CCCCN1C(=O)c1ccc(C(=O)Nc2ccc(F)cc2)cc1 (centres undefined)	-4	/	-6.4*	i	45%*	i
Cc1cc(NCc2ccccc2)nc2ccccc12	-1	/	i	i	/	/
FC(F)(F)c1ccccc1/C=N/n1c(COc2ccccc2)n[nH]c1=S	1	/	i	i	/	/
CC(NC(=O)Cn1nc(-c2ccccc2)c2ccccc2c1=O)c1ccccc1 (centres undefined)	1	24	-5.2*	i	69%*	i
O=C(Nc1ccccc1C(=O)NCCCn1ccnc1)c1ccccc1	4	/	-10*	i	13%*	i
COc1ccc(OCC(O)Cn2c(=N)n(Cc3ccccc3)c3ccccc32)cc1 (centres undefined)	-6	-6	-5.3*	i	31%*	i
CCc1cccc(CC)c1NC(=O)c1cccc(S(=O)(=O)N2CCN(C)CC2)c1	-1	19	-5.8*	i	39%*	i
CC(NC(=S)NC(=O)c1ccccc1Br)c1ccccc1 (centres undefined)	-5	-2	i	i	/	/
O=C(C1CCC(CNc2c(N3CCCCC3)c(=O)c2=O)CC1)N1CCCCC1 (centres undefined)	-2	-9	i	i	/	/
Cc1ccc(C(=O)OCC(=O)NCCN2C(=O)CSC2=O)cc1[N+](=O)[O-]	2	4	/	/	/	/
O=C(CCl)N(c1ccc(Cl)cc1)c1c[nH]c2ccccc12	-6	/	-5.9*	i	56%*	i
CC(C)(C)[C@H]1CCC(=O)N([C@H](CN=[N+]=[N-])Cc2ccccc2)CC1	-2	/	-5.1*	i	i	i
COc1ccc(C(=O)Nc2nc3nccc(-c4ccccc4)n3n2)cc1	0	/	-6.4*	i	i	i
O=C(O)C(CCc1ccccc1)(Cc1ccccc1)C(=O)O	/	6	/	/	/	/
CCCCn1c(SCc2nnc(-c3ccccc3)o2)nc2c1c(=O)n(C)c(=O)n2C	-4	/	-5.6*	i	34%*	i
COc1ccc2[nH]c3c(=O)n(CCN4CCOCC4)cnc3c2c1	0	-2	i	i	/	/
CCn1c(SCc2ccccc2)nnc1-c1ccc(S(=O)(=O)N2CCCCC2)cc1	1	6	-5.9*	i	i	i
Cc1ccc(NC(=O)COC(=O)c2c(-c3ccccc3)noc2C)c(C)c1	-3	-7	/	/	/	/
CCNC(=O)/C(C#N)=C/c1c(N2CCN(c3ccc(OC)cc3)CC2)nc2c(C)cccn2c1=O	-2	/	i	i	/	/
C=CCn1c(SC2CCOC2=O)nc2sc(C)c(C)c2c1=O (centres undefined)	-1	-14	i	i	/	/
O=C(Nc1ccccc1Cl)c1cc(C2CCCCN2C(=O)c2cccs2)on1 (centres undefined)	/	-8	/	/	/	/
O=C(OCc1nc2ccsc2c(=O)[nH]1)c1cc(Br)c(Br)s1	-2	6	-7.7*	i	64%*	i
CC(CNC(=O)c1ccc(OC2CCN(Cc3ccccn3)CC2)cc1)c1ccccc1 (centres undefined)	1	0	-12*	i	10%*	i
O=C(NCC(c1cccnc1)N1CCN(c2ccccc2F)CC1)c1cccc(Cl)c1 (centres undefined)	-3	-2	-6.9*	i	i	i

From PubChem BioAssay
